PubChem BioAssay
Values without a mark were called inactive. Activity calls are given as the source filed them. Rule as the data show it, unless noted: active = inhibition above about 33%; inactive = the rest.

Assays:
[1] = StAR promoter reporter inhibitors, counter-screen for LRH-1 inverse agonist project, cell-based, luminescence, high throughput (AID 651611; in the data active = inhibition above about 28%); conditions: StAR promoter luciferase reporter counterscreen, at 3.6 µM, active compounds read high
[2] = target: Nuclear receptor subfamily 5 group A member 2 (Homo sapiens) (UniProt O00482); assay: NR5A2 activity suppression in reporter cells – cell-based, luminescence, confirmation (AID 651613; in the data active = inhibition above about 42%;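 also: HEK293T cells co-transfected with LRH-1 and StAR promoter luciferase reporter; 0% = vehicle wells and 100% = parental cells lacking receptor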); conditions: cell-based LRH-1 luciferase reporter, inverse agonism; at 3.6 µM; active compounds read high
Sequence of Nuclear receptor subfamily 5 group A member 2 (Homo sapiens) (O00482 whole entry, looked up): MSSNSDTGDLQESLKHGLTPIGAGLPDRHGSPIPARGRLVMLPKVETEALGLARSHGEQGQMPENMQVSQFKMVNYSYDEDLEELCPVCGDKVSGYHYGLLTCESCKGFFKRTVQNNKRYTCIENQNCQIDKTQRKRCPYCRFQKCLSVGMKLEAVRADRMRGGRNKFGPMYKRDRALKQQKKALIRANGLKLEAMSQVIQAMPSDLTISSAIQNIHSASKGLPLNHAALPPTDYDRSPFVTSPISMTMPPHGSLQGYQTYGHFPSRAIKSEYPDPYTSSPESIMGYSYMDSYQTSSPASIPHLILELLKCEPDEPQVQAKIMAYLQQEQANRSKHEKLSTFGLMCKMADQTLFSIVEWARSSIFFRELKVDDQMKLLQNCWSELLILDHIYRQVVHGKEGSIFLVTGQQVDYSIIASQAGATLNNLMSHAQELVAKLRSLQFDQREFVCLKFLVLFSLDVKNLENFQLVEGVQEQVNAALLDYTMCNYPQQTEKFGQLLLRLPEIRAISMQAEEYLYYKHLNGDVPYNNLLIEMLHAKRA

[3] = target: Steroidogenic factor 1 (Homo sapiens) (UniProt Q13285); assay: inverse agonism at SF1 nuclear receptor – cell-based, luminescence, high throughput, counter-screen for LRH-1 inverse agonist project (AID 651614; in the data active = inhibition above about 44%;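 also: cells cotransfected with StAR promoter reporter and SF1 expression vector; 0% = vehicle on cells with receptor and 100% = vehicle on cells lacking receptor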); conditions: cell-based SF1 luciferase reporter, at 3.6 µM, active compounds read high
Sequence of Steroidogenic factor 1 (Homo sapiens) (Q13285 whole entry, looked up, the tested form may be a part): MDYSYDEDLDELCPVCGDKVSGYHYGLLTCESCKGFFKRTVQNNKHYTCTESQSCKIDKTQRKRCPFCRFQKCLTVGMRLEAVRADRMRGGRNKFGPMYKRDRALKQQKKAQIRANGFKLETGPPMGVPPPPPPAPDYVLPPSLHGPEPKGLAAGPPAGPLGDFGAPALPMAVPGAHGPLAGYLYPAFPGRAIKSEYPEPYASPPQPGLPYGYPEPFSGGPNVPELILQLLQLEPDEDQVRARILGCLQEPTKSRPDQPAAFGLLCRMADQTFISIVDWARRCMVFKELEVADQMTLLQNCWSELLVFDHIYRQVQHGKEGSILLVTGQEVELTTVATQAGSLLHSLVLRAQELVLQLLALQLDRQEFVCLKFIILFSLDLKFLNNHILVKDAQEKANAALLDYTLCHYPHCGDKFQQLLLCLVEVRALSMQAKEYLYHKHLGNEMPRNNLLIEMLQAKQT

[4] = compounds suppressing VP16-driven luciferase signal – cell-based, luminescence, high throughput, counter-screen for LRH-1 inverse agonist project (AID 651615); conditions: Gal4-VP16 luciferase reporter cells, at 3.6 µM, active compounds read high
[5] = test system: transactivating tegument protein VP16 (Human herpesvirus 1); assay: compounds suppressing VP16-driven luciferase signal – cell-based, luminescence, single concentration, counter-screen for SRC2 inhibitor project (AID 652007; in the data active = inhibition above about 36%); conditions: cell-based VP16 transactivation luciferase reporter, at 8.9 µM, active compounds read high
[6] = target: Nuclear receptor coactivator 2 (Homo sapiens) (UniProt Q15596); assay: inhibition of GAL4-SRC2 driven luciferase expression – cell-based, luminescence, HEK293, triplicate, confirmation (AID 652008;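 active = mean inhibition above 46.5%, the solvent-only control mean plus 3 SD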;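 also: 0% = DMSO-treated cells and 100% = Gossypol at 36 µM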); conditions: HEK293 GAL4-SRC2 luciferase reporter, at 8.9 µM, active compounds read high
Sequence of Nuclear receptor coactivator 2 (Homo sapiens) (Q15596 whole entry, looked up, the tested form may be a part): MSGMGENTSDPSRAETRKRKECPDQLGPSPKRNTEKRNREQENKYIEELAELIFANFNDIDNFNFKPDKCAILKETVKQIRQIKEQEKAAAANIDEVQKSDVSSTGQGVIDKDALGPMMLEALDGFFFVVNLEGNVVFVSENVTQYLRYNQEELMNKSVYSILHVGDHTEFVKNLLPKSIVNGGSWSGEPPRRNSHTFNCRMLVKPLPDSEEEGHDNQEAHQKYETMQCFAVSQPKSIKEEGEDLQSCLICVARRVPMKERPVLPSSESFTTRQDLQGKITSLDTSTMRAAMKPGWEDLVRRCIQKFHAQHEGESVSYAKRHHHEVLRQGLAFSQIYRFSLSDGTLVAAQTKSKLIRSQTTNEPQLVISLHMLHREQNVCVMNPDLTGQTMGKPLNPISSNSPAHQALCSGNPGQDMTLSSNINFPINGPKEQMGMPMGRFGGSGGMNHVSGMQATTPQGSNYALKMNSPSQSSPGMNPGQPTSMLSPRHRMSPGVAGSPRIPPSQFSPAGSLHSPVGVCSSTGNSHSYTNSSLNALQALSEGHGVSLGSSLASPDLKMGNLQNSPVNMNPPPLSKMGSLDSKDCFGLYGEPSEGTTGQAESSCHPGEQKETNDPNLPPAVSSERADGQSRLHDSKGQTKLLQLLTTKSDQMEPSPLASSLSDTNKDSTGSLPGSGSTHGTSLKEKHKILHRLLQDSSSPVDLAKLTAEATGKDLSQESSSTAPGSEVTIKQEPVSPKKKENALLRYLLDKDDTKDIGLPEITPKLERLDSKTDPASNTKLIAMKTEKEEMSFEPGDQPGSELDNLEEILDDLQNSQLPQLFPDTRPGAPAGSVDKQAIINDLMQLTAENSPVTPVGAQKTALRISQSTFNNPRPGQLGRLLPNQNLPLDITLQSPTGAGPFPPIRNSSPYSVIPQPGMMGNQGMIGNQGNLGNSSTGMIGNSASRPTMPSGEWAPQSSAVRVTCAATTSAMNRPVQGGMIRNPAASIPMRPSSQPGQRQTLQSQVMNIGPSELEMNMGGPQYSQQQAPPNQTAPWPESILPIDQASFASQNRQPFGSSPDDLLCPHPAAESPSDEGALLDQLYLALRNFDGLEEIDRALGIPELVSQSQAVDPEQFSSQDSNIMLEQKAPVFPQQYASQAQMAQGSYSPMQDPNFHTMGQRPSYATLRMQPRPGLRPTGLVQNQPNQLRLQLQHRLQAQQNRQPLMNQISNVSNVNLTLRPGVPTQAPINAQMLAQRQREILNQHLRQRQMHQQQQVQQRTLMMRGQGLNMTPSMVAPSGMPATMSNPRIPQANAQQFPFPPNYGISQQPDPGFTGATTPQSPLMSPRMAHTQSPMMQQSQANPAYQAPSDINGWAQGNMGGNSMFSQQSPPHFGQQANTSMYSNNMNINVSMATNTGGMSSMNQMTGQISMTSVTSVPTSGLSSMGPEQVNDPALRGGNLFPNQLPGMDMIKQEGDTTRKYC

Row | SMILES | inhibition [1] | inhibition [2] | inhibition [3] | inhibition [4] | inhibition [5] | inhibition [6]
1 | CC[n+]1c(/C=C/C=C/c2ccc(N(C)C)cc2)sc2ccccc21 | 54% (active) | 104% (active) | 86.4% (active) | 86.5% (active) | – | –
2 | CC1=CC2OC3CC4OC(=O)C=CC=CC(=O)OCCC(C)C(O)C(=O)OCC2(CC1)C4(C)C31CO1 (stereo not drawn) | 96.6% (active) | 109% (active) | 98.2% (active) | 98.1% (active) | – | –
3 | CC1OC(OC2C=C3CCC4C(CCC5(C)C(c6ccc(=O)oc6)CCC45O)C3(C)CC2)C(O)C(OC2OC(CO)C(O)C(O)C2O)C1O (stereo not drawn) | 95.6% (active) | 110% (active) | 97.2% (active) | 94.4% (active) | 63.6% (active) | 48.1% (active)
4 | Cc1cc(OC(=O)c2ccco2)c2c3c(c(=O)oc2c1)CCCC3 | 7.67% | 56% (active) | 47.2% (active) | 20.2% | – | –
5 | CCOC(=O)[C@]12Cc3cc(Cl)ccc3[C@H]1N(C1CCCCC1)C(=O)c1ccccc12 | 80.2% (active) | 107% (active) | 89.1% (active) | 92.8% (active) | – | –
6 | CC1=C(O)C(=O)C=C2C1=CC=C1C2(C)CCC2(C)C3CC(C)(C(=O)O)CCC3(C)CCC12C (stereo not drawn) | 91.6% (active) | 106% (active) | 96.7% (active) | 89.5% (active) | – | –
7 | CCOC(=O)[C@]12Cc3ccc(C)cc3[C@H]1N(C1CCCCC1)C(=O)c1ccccc12 | 39.6% (active) | 98% (active) | 29.8% | 84.1% (active) | – | –
8 | C=C1C(=O)O[C@@H]2C[C@@H](C)[C@@H]3C4OC4C(=O)[C@@]3(C)[C@@H](O)[C@H]12 (stereo partly drawn) | -30% | 60.7% (active) | 67.9% (active) | 82.8% (active) | – | –
9 | c1ccc2c(c1)[IH]c1ccccc1-2 | 42.4% (active) | 78.5% (active) | 64.1% (active) | 72.8% (active) | – | –
10 | CC12CCC(O)CC1CCC1C2CCC2(C)C(C3=CC(=O)OC3)C(O)CC12O (stereo not drawn) | 92.6% (active) | 94.1% (active) | 74.8% (active) | 41% (active) | – | –
11 | CCCCn1c(NC(=O)c2ccc(Br)o2)c(C(=O)OCC)c2nc3ccccc3nc21 | 27.1% | 27.8% | 45.6% (active) | 7.64% | – | –
12 | CC(C)N(C(=O)CCl)c1ccccc1 | 19.8% | 54.8% (active) | 51.7% (active) | -6.55% | – | –
13 | Cc1cc(S(=O)(=O)NC(C)C)ccc1OCC(=O)N1CCN(Cc2ccc3c(c2)OCO3)CC1 | 16.6% | 52.9% (active) | 40% | 19.5% | – | –
14 | OC1(c2ccc(F)cc2)CC2CCC(C1)N2Cc1nnnn1C1CCCC1 (stereo not drawn) | -7.67% | 46.8% (active) | 50.3% (active) | -0.39% | – | –
15 | C[C@@H]1O[C@@H](O[C@H]2C[C@@H](O)[C@]3(CO)[C@H]4[C@H](O)C[C@]5(C)[C@@H](C6COC(=O)C6)CC[C@]5(O)[C@@H]4CC[C@]3(O)C2)[C@H](O)[C@H](O)[C@H]1O (stereo partly drawn) | 92.4% (active) | 103% (active) | 87.3% (active) | 66.4% (active) | – | –
16 | COc1ccc(NS(=O)(=O)c2ccc(OCC(=O)N3CCN(C)CC3)cc2)cc1Cl | 2.1% | 48.2% (active) | 34.7% | 3.62% | – | –
17 | CCC(C)N1C(=O)/C(=C\c2ccc(N3CCCCCC3)cc2)C(=O)NC1=S (stereo not drawn) | 1.31% | 58.9% (active) | 40.2% | -2.53% | – | –
18 | N#CCCn1cc(C(=O)Nc2ccc([N+](=O)[O-])cc2)c(-c2ccccc2)n1 | 7.58% | 35.3% | 41.5% | 15.5% | – | –
19 | Cc1cc(OCC(=O)OC(C)C)c2c3c(c(=O)oc2c1)CCCC3 | 14.7% | 57.9% (active) | 54.9% (active) | -9.99% | – | –
20 | C=C1[C@@H](C)[C@H]2[C@H](Cc3ccccc3)NC(=O)[C@]23OC(=O)/C=C/[C@H](O)CCC[C@@H](C)C/C=C/[C@H]3[C@@H]1O | 52.7% (active) | 27.9% | 44.3% (active) | 27% | – | –
21 | CCOC(=O)[C@]12Cc3cc(Cl)ccc3[C@H]1N(CC(=O)OC)C(=O)c1ccccc12 | 72.7% (active) | 94.3% (active) | 64.4% (active) | 81.1% (active) | – | –
22 | COC(=O)C12CCc3c(ccc4cc(OC)ccc34)C1=CC(=O)C2 (stereo not drawn) | 0.25% | 12.9% | 25.3% | -1.27% | – | –
23 | COc1cc2c(cc1OC)[C@@H]1C(=O)c3ccc4c(c3O[C@@H]1CO2)C[C@H](C(C)C)O4 | 34.2% (active) | 68.7% (active) | 61.4% (active) | 57.4% (active) | – | –
24 | Cn1cc(NC(=O)CCl)cn1 | 41% (active) | 61.9% (active) | 61.2% (active) | -18.7% | – | –
